Drawing on ChEMBL document CHEMBL5724796, “Tm Shift (DSF) assay results for EUbOPEN Chemogenomics Library” (2024), this text covers ΔTm for 39 molecules.

Structures are written as SMILES. Where “and” joins values, the source holds several entries; their conditions need not be identical. Identical values can stand only once.

For the assay, the target named is Cyclin-dependent kinase 2 (Homo sapiens) (UniProt P24941). As to conditions: Compound concentration 20.0 uM.
With `CC(C)(C)NS(=O)(=O)c1ccc(NC(=O)[C@H](Cc2ccccc2)NC(=O)c2ccc(F)cc2)cc1`, the ΔTm (commonly the shift of the melting midpoint relative to a reference) stood at 0.06 °C. Then `CC(C)(C)OC(=O)NCCCCCN(CCc1ccccc1)C(=O)n1cc(-c2ccc(OC(F)(F)F)cc2)nn1`, with 0.01 °C; and `O=C(CN1CCN(c2ccc(F)cn2)CC1)Nc1nc2c(s1)CCCC2`, with 0.14 °C. Regarding `C[C@H](Nc1cc(Cl)nc2c1cnn2[C@@H]1O[C@H](COP(=O)(O)CP(=O)(O)O)[C@@H](O)[C@H]1O)c1ccccc1F`, the ΔTm was -0.1 °C. With `OC[C@H]1O[C@@H](c2ccc(F)c(Cc3cc4ccccc4s3)c2)[C@H](O)[C@@H](O)[C@@H]1O`, the ΔTm was found to be 0.04 °C.

Take `CCn1ncc2c(NC3CCOCC3)c(-c3nnc(Cc4sc(C)nc4C)o3)cnc21`: the ΔTm was -0.03 °C. For `O=c1[nH][nH]c(=O)c2cc(OCc3ccccc3F)ccc12`, the ΔTm was 0.72 °C. The value for `Cc1cc(Cl)cc(-c2c3sc(CN4C(=O)C5C(C4=O)C5(C)C)cc3nn2C)c1OC1CCNCC1` (centres undefined) was 0.13 °C. Regarding `COc1cc(C(=O)NCC2(N(C)C)CCCC2)cc(OC)c1OCc1ccccc1`, the ΔTm came out at 0.36 °C. As for `CNC(=O)N1CCc2c(c(N3CCCc4cc(-c5cnn(C)c5)c(C(F)F)cc43)nn2C2CCOCC2)C1`, the ΔTm is 0.2 °C. For `Nc1ccccc1NC(=O)c1ccc(CNc2nccc(-c3cccnc3)n2)cc1`, the ΔTm is 0.7 °C. `CCCCCCCCCCCCCCCCNNC(=O)c1cccs1`: the ΔTm is -0.3 °C. The value for `CN1CCN2c3c(cccc31)[C@@H]1CN(CCCC(=O)c3ccc(F)cc3)CC[C@@H]12` was -0.01 °C; that for `Cn1ncc(-c2nn(C)c3ncnc(N4CCC4)c23)c1-c1ccc(C(F)(F)F)cc1` was -1.77 °C. As for `COc1cc2c(NC3CCN(C)CC3)cc(-c3ccc(C)o3)nc2cc1OCCCN1CCCC1`, the ΔTm was determined as 0.69 °C. Turning to `O=C(NCCCc1ccccc1)c1cccc(-c2cc(O)c3ncccc3c2)c1`, the ΔTm was determined as 0.91 °C. For `N=C(N)SCc1ccc(CN2C(=O)C(=O)c3cc(Br)cc(Br)c32)cc1`, the ΔTm amounted to 0 °C. Consider `O=C(C[C@@H](C(F)F)n1ccc(F)n1)N1CCC(O)(Cn2cnc3c(cnn3-c3ccc(F)cc3)c2=O)CC1`, for which the ΔTm was 0.2 °C. As for `Cc1c(CN2CCC(Nc3ncnc4sc(CC(F)(F)F)cc34)CC2)ccc2[nH]c(C#N)cc12`, the ΔTm was -0.04 °C. With `N#Cc1ccc(-c2c3n(c4cccnc24)CCN(C2CC2)C3=O)cc1F`, the thermal shift (ΔTm) was 0.14 °C. With `COc1cc2c(NC3CCN(C4CCCCC4)CC3)nc(N3CCCN(C(C)C)CC3)nc2cc1OCCCN1CCCCC1`, the ΔTm was 0.48 °C. For `CC(C)NCC(O)COC(Cn1c2ccccc2c2ccccc21)Cn1c2ccccc2c2ccccc21` (centres undefined), the ΔTm was -0.87 °C. Regarding `N#Cc1ccc(-c2csc(NN=C3CCCC3)n2)cc1`, the ΔTm is -3.5 °C.

Turning to `O=C(NC[C@H](O)CN1CCc2ccccc2C1)c1cc(NC2COC2)ncn1`, the ΔTm was 0.75 °C. For `CC(C)c1ccc(-c2cc(=O)c3ccccc3o2)cc1`, the ΔTm is -0.03 °C. Take `CC(C)NC(=O)c1ccc(OC(F)F)c(OCC2CC2)c1`: the ΔTm worked out at 0.29 °C. Then `O=C(C1CC1)N1CC[C@@H](Cc2n[nH]c(=O)n2-c2ccc(-c3ccc4occc4c3)cc2)C1`, with -0.31 °C and -0.16 °C; and `CCCCCCCCCCCCCC(=S)NCCCC[C@H](NC(=O)OCc1ccccc1)C(=O)Nc1ccccc1`, with 1.43 °C; and `CCNC(=O)c1noc(-c2cc(C(C)C)c(O)cc2O)c1-c1ccc(CN2CCOCC2)cc1`, with 0.79 °C.

As for `Cn1ncc2c(-c3c(-c4ccc(F)cn4)nn4c3COC(C)(C)C4)ccnc21`, the ΔTm is -0.29 °C. Turning to `CCCCNc1cc(C(=O)O)cc(S(N)(=O)=O)c1Oc1ccccc1`, the ΔTm is -0.19 °C.

As for `CN(C)CCCCC(=O)Nc1ccc(NC(=S)NC(=O)c2ccc(C(C)(C)C)cc2)cc1`, the ΔTm stood at 0.19 °C. Consider `CC(C)C(=O)c1c(C(C)C)nn2ccccc12`, for which the ΔTm is 0.95 °C. Turning to `Cc1nn(CC(F)(F)F)cc1Nc1ncc(Br)c(NCc2ccc(S(N)(=O)=O)cc2)n1`, the ΔTm was 0.52 °C. Then `NS(=O)(=O)OC[C@H]1C[C@@H](Nc2ncncc2C(=O)c2ccn(Cc3cccc(Br)c3)n2)C[C@@H]1O`, with 0.03 °C.

Turning to `Cc1ncc(Cl)cc1NCc1ccc(C(=O)N[C@@H](CC2CCCC2)C(=O)NC2CC2)s1`, the ΔTm was -0.15 °C.

Turning to `Cc1noc(C)c1-c1cc(Cl)c(Nc2ccccc2C(=O)O)c(Cl)c1`, the ΔTm is -0.13 °C. The value for `CC(=O)NCC(=O)N1CCC[C@@H]1B(O)O` was 1.18 °C; that for `C[C@@H](Nc1nc2c(cnn2C2CCCC2)c(=O)[nH]1)C(=O)N1CC[C@H](F)C1` was 0.63 °C.
